Bioassay records as filed in PubChem BioAssay.
PGC1a acetyl inh = inhibitors of PGC1a acetylation signal, primary screen, cell-based, U2OS, AlphaScreen, inhibitor mode. AlphaScreen anti-acetyl-lysine; with virally co-expressed GCN5 acetyltransferase. inhibition, % at 15.6 µM. 350,000 tested, 0.17% active. AID 651687, 2012;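 active = every replicate shows inhibition of at least 40%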;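 also: 0% = neutral control wells and 100% = positive control wells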
LGR2 antag = inhibitors of bursicon-induced LGR2 CRE-luciferase signal, primary screen, cell-based, HEK293, CRE-luciferase reporter, bursicon stimulation | Drosophila bursicon receptor LGR2 (rickets) | bursicon-stimulated, 4 h | 380,000 tested, 0.35% active | inhibition, % at 9.99 µM;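 active = drop in luminescence signal, shown as inhibition above about 50% in the replicate tests, limit read from the data, passing the limit was not always enough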;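 also: agonist challenge used bursicon conditioned medium at about half maximal strength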
EWS-Fli inh = EWS/Fli-driven NR0B1 reporter inhibitors, primary screen, A673 cells, NR0B1 luciferase, luminescence, MLPCN library; inhibition, % at 12.6 µM; viability-normalised; 350,000 tested, 0.67% active;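 active = mean inhibition of at least 50% after viability correction, with every replicate also passing that limit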;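 also: firefly luciferase signal divided by Alamar Blue viability fluorescence both relative to DMSO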
SIRT5 inh = SIRT5 desuccinylase inhibitors, primary screen, biochemical, fluorescence imaging, single point, set 5; inhibition, % at 15 µM; Purified SirT5, succinyl-peptide AMC, trypsin-coupled fluorescence; 330,000 tested, 1.1% active; NAD-dependent protein deacylase sirtuin-5, mitochondrial (Homo sapiens), Q9NXA8; in the data active = inhibition above about 15%
Target sequence (Q9NXA8 whole entry, looked up): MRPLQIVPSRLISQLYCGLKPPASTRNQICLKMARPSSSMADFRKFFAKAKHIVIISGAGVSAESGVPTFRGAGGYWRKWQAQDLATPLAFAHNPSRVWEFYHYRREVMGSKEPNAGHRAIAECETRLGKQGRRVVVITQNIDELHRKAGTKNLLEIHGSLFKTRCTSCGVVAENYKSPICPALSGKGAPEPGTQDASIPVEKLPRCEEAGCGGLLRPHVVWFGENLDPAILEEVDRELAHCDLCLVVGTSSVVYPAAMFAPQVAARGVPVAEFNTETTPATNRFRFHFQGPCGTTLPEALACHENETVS
PAX8 inh HTS = inhibitors of PAX8-driven TPO luciferase reporter, primary screen, RMG-I cells, single concentration; SteadyGlo, 24 h; inhibition, % at 12.6 µM; 360,000 tested, 1.2% active;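 active = mean replicate inhibition at least 60% with every replicate also reaching 60%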;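 also: luciferase light reporting Pax8 driven TPO promoter activity; plate controls were median of neutral control wells for no effect and mitoxantrone controls for full effect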
Ecoli rRNA inh = reduced GFP signal of wild-type E. coli, primary screen, bacterial rRNA inhibitor project, GFP/RFP fluorescence, OD600, single point; AID 720706, 2013; 350,000 tested, 1.6% active; E. coli WT GFP vs humanized-ribosome RFP mutants, 24 h; active compounds read low; DMSO median 0, no signal -100; GFP signal change (wild-type ribosome), % (concentration not given with the values);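 active = significant combined selectivity score with lowered wild-type GFP, culture density cut under 30%, mutant RFP and density less affected; inactive = any of these conditions unmet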
* hit, by the source's call; nt = no result given. Sampled rows, rich in hits. Any-hit rate of the full collection: about 3.4%.

SMILES | PGC1a acetyl inh | LGR2 antag | EWS-Fli inh | SIRT5 inh | PAX8 inh HTS | Ecoli rRNA inh
CC(Oc1ccc(Cl)cc1Cl)C(=O)NCCCCc1ccccc1 (centres undefined) | nt | -6.4 | nt | nt | -12.8 | nt
COc1cc(/C=C2\SC(=S)N(CCC(=O)N3CCCCC3)C2=O)cc(OC)c1OC | nt | 41.7 | 3.7 | -3.4 | 100.0* | -3.4
C/C=C(/C)C(=O)O[C@@H]1c2c(ccc3ccc(=O)oc23)OC(C)(C)[C@@H]1OC(=O)/C(C)=C\C | nt | 41.4 | 1.2 | 30.7* | 26.3 | -4.7
Cc1ccc2nc(SCC(=O)c3c(N)n(C)c(=O)n(C)c3=O)[nH]c2c1 | nt | 11.1 | 53.6* | -0.8 | 8.5 | 23.9
Cc1nn(-c2ccccc2)nc1C(=O)NNC(=O)c1cccc2ccccc12 | nt | 7.8 | 15.2 | -0.7 | 26.8 | -21.4*
O=c1[nH]c(CSc2ccccn2)nc2c1oc1ccccc12 | -24.4 | 80.0* | 28.0 | -1.0 | -7.4 | 12.6
COc1ccc(C(=O)/C=C/Nc2cc(C)ccn2)cc1 | -16.8 | 74.2* | 28.5 | 1.7 | -64.8 | -16.4
COC(=O)C1=C(C)N(Cc2ccc(C(F)(F)F)cc2)C(=NCc2ccccc2)NC1c1cccc(F)c1 (centres undefined) | nt | 58.1* | 25.7 | nt | 101.3* | -54.5
C[C@@H]1CN([C@H](C)CO)C(=O)c2cc(NC(=O)Nc3ccccc3)ccc2O[C@@H](C)CCCCO[C@@H]1CN(C)CC1CCCCC1 | -2.7 | 10.4 | -4.1 | -1.3 | 97.4* | -0.3
CC(C)(C)[C@H]1C=C(C(=O)N2CCCCCCC2)O[C@@H](OCc2ccc(CO)cc2)C1 | -18.2 | nt | -0.4 | 3.1 | 3.1 | nt
CC(=O)c1cccc(NC(=O)COC(=O)C2CCCN2C(=O)c2cccs2)c1 (centres undefined) | -31.8 | -7.3 | -0.5 | nt | 2.4 | -17.8*
O=C(Nc1cccc2ccccc12)N1CCN(c2ccccc2)CC1 | 15.5 | nt | nt | nt | nt | nt
C[C@@H]1CN([C@@H](C)CO)C(=O)c2cc(-c3cccc(C(=O)N(C)C)c3)cnc2O[C@@H]1CN(C)S(=O)(=O)c1ccccc1 | 5.6 | -10.2 | 25.6 | -1.1 | 4.8 | 2.5
C[C@@H]1CN([C@H](C)CO)C(=O)c2cccc(NC(=O)Nc3cccc4ccccc34)c2O[C@@H]1CN(C)S(=O)(=O)c1ccc(Cl)cc1 | 3.2 | -13.9 | -2.0 | 7.3 | 84.3* | 2.7
CC(=O)Nc1ccc(-c2ccnc3c2CC(C(=O)NCc2cccc(Cl)c2)O3)cc1 (centres undefined) | -13.4 | nt | 69.6* | -5.8 | nt | -19.9
Cn1cnc(S(=O)(=O)N[C@@H]2C=C[C@H](CC(=O)NCC3CCCCC3)O[C@@H]2CO)c1 | -1.4 | -14.5 | 2.7 | 8.8 | 9.3 | 3.1
CCn1c(-c2c[nH]c3ccccc23)n[nH]c1=S | -1.2 | -3.6 | 11.3 | -3.4 | nt | -20.4*
C[C@@H]1CN([C@@H](C)CO)C(=O)c2cc(NC(=O)c3ccccc3)ccc2O[C@@H](C)CCCCO[C@H]1CN(C)S(=O)(=O)c1cccs1 | -13.8 | -8.2 | 1.4 | nt | 17.7 | -2.8
COc1ccccc1NC(=O)N1CC[C@@H]2[C@H]1c1cc(-c3ccc(F)cc3)ccc1N(C)[C@@H]2CO | 3.6 | 8.6 | -1.2 | 0.2 | 22.6 | -2.9
COc1cc(NC(=O)c2cccc3c2C(=O)N(C2CCCCC2)C3)cc(OC)c1OC | 9.3 | 11.2 | 2.8 | 2.4 | 26.9 | -40.9*
CC(C)(C)c1ccc(NC(=S)NCCc2ccccn2)cc1 | 0.8 | -9.4 | -10.8 | 0.9 | -27.1 | -41.0*
CSc1ccc(NC(=O)Nc2cc(C)ccn2)cc1 | -11.3 | 58.3* | 52.0* | 0.6 | -81.7 | 2.0
C[C@H]1CN([C@@H](C)CO)C(=O)c2cc(C#CC3CC3)cnc2O[C@@H]1CN(C)S(=O)(=O)c1cccc(F)c1 | -18.1 | 6.2 | -0.8 | 3.2 | nt | -9.1
C[C@@H]1CN([C@@H](C)CO)S(=O)(=O)c2ccc(/C=C/c3ccccc3)cc2O[C@H]1CN(C)C(=O)c1ccc2c(c1)OCO2 | 4.5 | nt | 6.1 | 26.6* | nt | nt
O=C(C1CCC1)N1CC(=O)N2[C@@H](CO)[C@@H](c3ccc(C4=CCCCC4)cc3)[C@@H]2C1 | -7.0 | -6.6 | nt | -19.0 | nt | -4.7
SMILES | PGC1a acetyl inh | LGR2 antag | EWS-Fli inh | SIRT5 inh | PAX8 inh HTS | Ecoli rRNA inh
CCCCN(CCCNC(=O)c1ccc(CS(=O)(=O)c2c(Cl)cccc2Cl)o1)Cc1ccccc1 | -0.7 | 2.1 | nt | -10.5 | 11.7 | 2.1
CC(C)C(=O)Nc1ccc(COc2ccccc2CN(Cc2ccccc2)C(=O)OC(C)(C)C)cc1 | -16.1 | 11.4 | -39.1 | -0.9 | 1.5 | 4.6
O=C(COc1cccc(Oc2ccccc2)c1)Nc1ccc(SC(F)F)cc1 | 4.8 | nt | nt | nt | nt | nt
C[C@H]1CN([C@@H](C)CO)C(=O)Cc2cc(NS(=O)(=O)c3cccs3)ccc2O[C@H]1CN(C)S(=O)(=O)c1cccs1 | 11.3 | -1.8 | 2.9 | nt | -5.9 | 0.1
C[C@@H]1CCCCO[C@@H](CN(C)C(=O)Cc2ccccc2)[C@H](C)CN([C@@H](C)CO)C(=O)c2cc(NC(=O)Nc3ccc(C(F)(F)F)cc3)ccc2O1 | nt | 10.1 | 4.3 | 5.0 | 71.1* | 2.5
Cc1ccc(S(=O)(=O)Nc2ccc3c(c2)CC(=O)N([C@@H](C)CO)C[C@H](C)[C@@H](CN(C)Cc2ccc(Oc4ccccc4)cc2)O3)cc1 | 9.1 | 12.0 | 6.9 | 7.2 | 79.6* | 3.8
O=C(c1ccccc1)c1ccc(OCCOCCN2CCN(Cc3ccccc3)CC2)cc1 | -0.4 | -2.4 | 24.7 | -3.4 | 22.9 | -36.5*
CCCNC(=O)Nc1ccc2c(c1)C(=O)N(C)C[C@H](OC)[C@@H](C)CN(Cc1ccncc1)[C@@H](C)CO2 | 5.2 | 5.3 | -8.2 | nt | -11.5 | 0.7
C/C(C/C(C)=C1/SC(=S)NC1=O)=C1\SC(=S)NC1=O | 0.3 | 13.0 | 9.7 | 49.4* | 10.2 | 9.6
CCS(=O)(=O)N1CCC2(CC1)CN(Cc1ccccc1)[C@@H](CO)c1c2c2ccc(OC)cc2n1C | nt | -1.8 | 7.1 | 1.5 | nt | 7.2
C[C@@H]1CN([C@H](C)CO)S(=O)(=O)c2ccc(-c3cccc(F)c3)cc2O[C@H]1CN(C)S(=O)(=O)c1ccccc1 | -17.1 | 3.3 | 10.6 | 16.7* | nt | 1.8
O=C(c1ccc(Br)cc1)c1cc([N+](=O)[O-])ccc1N1CCOCC1 | nt | -9.4 | 45.6 | 1.9 | 24.4 | 1.1
CC(C)C#Cc1cnc2c(c1)C(=O)N([C@H](C)CO)C[C@@H](C)[C@@H](CN(C)C(=O)c1ccccc1F)O2 | -1.4 | -14.7 | 7.4 | -9.4 | -4.9 | -0.8
O=C(O)c1cccc(-n2cccc2/C=C2\NC(=O)N(Cc3ccc(F)cc3)C2=O)c1 | 10.1 | -50.1 | -59.2 | 15.7* | 26.6 | 7.9
O=C(Oc1ccc(C(=S)N2CCOCC2)cc1)c1ccc([N+](=O)[O-])cc1[N+](=O)[O-] | nt | -2.3 | -0.7 | 12.5 | -1.2 | 9.0
COc1ccc(/C=C/C(=O)NNC(=O)c2cc(C)oc2C)cc1 | nt | 3.1 | -1.9 | 22.6* | 9.7 | -4.2
